Reference: PubChem BioAssay AID1076 (NMMLSC, 2008)
The source made the active and inactive calls.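 The calls were made as follows: active = cell event count below 40, meaning activity score above 60 where score is 100 minus count; inactive = the rest.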

Experiment: cytotoxicity in LNCaP prostate cells – cell-based, cell event count, single point, cytotoxicity control for prostate differentiation activator project, confirmation (AID 1076);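 also: counts scatter-gated live cells after medium removal discards detached dead cells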
Conditions: LNCaP cell loss, flow cytometry event count, 4 d, stronger effect = lower value

SMILES: CCOC(=O)N1CCC(NC(=O)c2cc3c(-c4cccc(OC)c4)nn(C)c3s2)CC1
- cell event count (at 100 µM): 142 (inactive)
- cell event count (event count, at 10 µM): 300

SMILES: Cc1cc(NC(=O)CSc2nnc(Cn3c(=O)sc4ccccc43)n2-c2ccccc2C)no1
- cell event count (at 100 µM): 200 (inactive)
- cell event count (event count, at 10 µM): 121

SMILES: CN1C(=O)c2ccc(S(=O)(=O)c3ccc(C(=O)O)cc3)cc2C1=O
- cell event count (at 100 µM): 195 (inactive)
- cell event count (event count, at 10 µM): 166

SMILES: CCOc1cccc(-c2nnc3n2N=C(c2cc(OC)ccc2OC)CS3)c1
- cell event count (at 100 µM): 3 (inactive)
- cell event count (event count, at 10 µM): 136

SMILES: Cc1ccc(C)c(N2CCN(CCCNC(=O)Cn3cc4c(n3)CCC(C)C4)CC2)c1 (stereo unspecified)
- cell event count (at 100 µM): 5 (inactive)
- cell event count (event count, at 10 µM): 276

SMILES: Oc1ccccc1CNc1nc2ccccc2n1CCN1CCCCC1
- cell event count (at 100 µM): 44 (inactive)
- cell event count (event count, at 10 µM): 176

SMILES: O=C(NCCCN1CCN(c2cccc(Cl)c2)CC1)c1cccc(N2CCCC2=O)c1
- cell event count (at 100 µM): 222 (inactive)
- cell event count (event count, at 10 µM): 176

SMILES: CCc1ccc(-c2nc(CN3CCCC(C(=O)NCCc4ccc(OC)c(OC)c4)C3)c(C)o2)cc1 (stereo unspecified)
- cell event count (at 100 µM): 8 (inactive)
- cell event count (event count, at 10 µM): 144

SMILES: COCCn1c(=O)[nH]c2cc(C(=O)NCCCN3CCN(c4ccc(F)cc4)CC3)ccc2c1=O
- cell event count (at 100 µM): 140 (inactive)
- cell event count (event count, at 10 µM): 194

SMILES: CCn1c(SCC(=O)Nc2ccccc2F)nc2c(c1=O)SC(C)C2 (stereo unspecified)
- cell event count (at 100 µM): 75 (inactive)
- cell event count (event count, at 10 µM): 70.5

SMILES: Cn1cc(CNC(=O)C2c3ccccc3Oc3ccccc32)cn1
- cell event count (at 100 µM): 465 (inactive)
- cell event count (event count, at 10 µM): 217

SMILES: Cc1cc(N2CCN(C)CC2)nc2ccc(NC(=O)c3ccc(Br)o3)cc12
- cell event count (at 100 µM): 4 (inactive)
- cell event count (event count, at 10 µM): 96.5

SMILES: CCS(=O)(=O)N1CCC(C(=O)NCCCN2CCN(c3ccccc3F)CC2)CC1
- cell event count (at 100 µM): 135 (inactive)
- cell event count (event count, at 10 µM): 70.5
